A structure can be active in one record and inactive in another. Calls of active or inactive are those of the source. How the source made its calls: active means hit-call score of the fitted dose curve at least 0.9, where 1 is the maximum; inactive means score below 0.9.
Test: ATG_TGFb_CIS: Attagene CIS-FACTORIAL HepG2 Assay for human Transforming Growth Factor (TGF) (AID 2282967)
Conditions: HepG2 Attagene CIS TGFb reporter, mRNA transcription; actives raise or lower the signal
Procedure: ATG_CIS is a cell-based, multiplexed-readout assay that uses HepG2, a human liver cell line, with measurements taken at 24 hours after chemical dosing in a 24-well plate.ATG_TGFb_CIS is one of 52 assay component(s) measured or calculated from the ATG_CIS assay. It is designed to make measurements of mRNA induction, a form of inducible reporter, as detected with fluorescence intensity signals by Reverse transcription polymerase chain reaction (RT-PCR) and Capillary electrophoresis technology.Data from the assay component ATG_TGFb_CIS was analyzed into 1 assay endpoint. This assay endpoint, ATG_TGFb_CIS, was analyzed with bidirectional fitting relative to DMSO as the negative control and baseline of activity. Using a type of inducible reporter, measures of mRNA for gain or loss-of-signal activity can be used to understand the reporter gene at the transcription factor-level as they relate to the gene TGFB1. Furthermore, this assay endpoint can be referred to as a primary readout, because this assay has produced multiple assay endpoints where this one serves a reporter gene function. To generalize the intended target to other relatable targets, this assay endpoint is annotated to the growth factor intended target family, where the subfamily is transforming growth factor beta.
Human liver HepG2 cells are transiently transfected with multiple reporter transcription units (MRTUs) in 6-well plates using FuGene 6 reagent (Roche; 3 ml FuGene/1 mg DNA). The MRTU constructs are regulated by a cis-regulating element (promoter). […] A major difference between the CIS and TRANS system is that in CIS activities of endogenous TFs are measured, whereas the TRANS assay evaluates changes in activities of exogenous, chimeric NR-Gal4 proteins. […] At the end of 24 hour incubation, total RNA was isolated using TriZol reagent (Invitrogen). The isolated RNA is then reverse-transcribed using oligo(dT) primer and Mo-MLV reverse transcriptase (Invitrogen) with DNAse I (Ambion) treatment for 30 min. The one-tenth of the produced cDNA was amplified by PCR using Taq DNA polymerase (Invitrogen) and two reporter sequence-specific primers. The PCR products were fluorescently labeled by primer extension with 6-arboxyfluorescein (6-FAM) 5'-labeled reporter sequence-specific primer (2 min at 95 C, 20 s at 68 C and 10 min at 72 C) and these products were digested with 5U of HpaI (New England Biolabs) for 2h at 37 C. The fragments were purified using Qiaquick PCR columns (Qiagen), analyzed on an ABI 3130xL genetic analyzer (Applied Biosystems) with peak positions identified by using a set of X-rhodamine (ROX)-labeled MapMarker1000 molecular weight standards (BioVentures). The raw capillary electrophoresis data was processed using Attagraph software (Attagene).

Compound | outcome | AC50
O=C(CBr)c1ccc(O)cc1 | inactive | –
O=S1OC[C@@H]2[C@H](CO1)[C@]1(Cl)C(Cl)=C(Cl)[C@@]2(Cl)C1(Cl)Cl (stereo not given in full) | inactive | –
O=C(Cl)OCCOCCOC(=O)Cl | inactive | –
COc1nn(C(=O)NS(=O)(=O)c2ccccc2OC(F)(F)F)c(=O)n1C | inactive | –
Oc1cccc(-c2ccccc2)c1 | inactive | –
CN(C)CCN(C)C | inactive | –
CCCCN(CCCCO)N=O | inactive | –
CCCCOC(=O)COC(=O)c1ccccc1C(=O)OCCCC | inactive | –
CN(N=O)c1ccc([N+](=O)[O-])cc1 | inactive | –
CS(=O)(=O)c1ccc(C(=O)C2C(=O)CCCC2=O)c(Cl)c1COCC(F)(F)F | inactive | –
O=NN1CCCCCCC1 | inactive | –
CC1CC(=O)O1 (stereo not given) | inactive | –
CCC(C)(C#N)N=NC(C)(C#N)CC (stereo not given) | inactive | –
CC(O)(CS(=O)(=O)c1ccc(F)cc1)C(=O)Nc1ccc(C#N)c(C(F)(F)F)c1 (stereo not given) | inactive | –
C1CCC(C2CCCCC2)CC1 | inactive | –
CCN(CC)C(=O)C(Cl)=C(C)OP(=O)(OC)OC | inactive | –
CCOC(=O)CC(=O)CCl | – | 36.1 µM (active)
Clc1cccc(Cl)c1 | inactive | –
CCCCCCCCCCCCCl | inactive | –
N#Cc1ccccc1Cl | inactive | –

Compound | outcome | AC50
CC(=O)CN(CC(C)=O)N=O | inactive | –
OCCN(CCO)CCO | inactive | –
Clc1cccc(Cl)c1Cl | inactive | –
O=C(O)CC(O)(CC(=O)O)C(=O)O | inactive | –
O=S(=O)(C(Cl)(Cl)Cl)C(Cl)(Cl)Cl | inactive | –
Cc1cc(-c2cc(C)c(N)c(C)c2)cc(C)c1N | inactive | –
C=C(C)[C@@H]1CC=C(C=O)CC1 | inactive | –
O=C1C=CC(=O)c2ccccc21 | inactive | –
Nc1nc(=S)[nH][nH]1 | inactive | –
CC[N+](CC)(CC)CC | inactive | 1.07 µM (active)
CCCCS(=O)(=O)Cl | inactive | –
CCOC(=O)CCN(SN(C)C(=O)Oc1cccc2c1OC(C)(C)C2)C(C)C | inactive | –
C[C@]12CC[C@@H](O)C[C@@H]1CC[C@@H]1[C@@H]2CC[C@]2(C)C(=O)CC[C@@H]12 | inactive | –
Cc1ccccc1OP(=O)(Oc1ccccc1C)Oc1ccccc1C | – | 56.1 µM (active)
C=C(C)C(=O)OCC(CC)CCCC (stereo not given) | inactive | –
CNC(=O)N(C)c1nc2ccccc2s1 | inactive | –
CC1(C)COP(Oc2ccccc2)OC1 | inactive | –
CCCCN(CCCC)C(=S)[S-].CCCCN(CCCC)C(=S)[S-].[Ni+2] | inactive | –
Nc1c(Oc2ccccc2)cc(O)c2c1C(=O)c1ccccc1C2=O | inactive | –

— PubChem BioAssay (EPA / NIEHS)
